# a7 integrin act: activates integrin-mediated alleviation for muscular dystrophy | alpha7betagal myoblasts, beta-gal FDG fluorescence, 48 h | Potency, µM (series often up to 38.3 µM), for the others: at the top dose activation, hits mostly activators | hit rate 0.064% among 350,000 | AID 624291; active means well fitted activation curve with a large enough effect; inconclusive means small, poorly fitted or top-dose-only effect; inactive means no such curve, though single readings can be large or run the other way;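 further: potency means the concentration at half of the fitted maximal effect; 100% = response of the positive control SU9516; nearly all actives have a fitted effect of over 60% in size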
#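 alpha7betagal+/- myoblasts (passage 13, 250/well) treated 48 h at 37C with compounds at 1:260 dilution of DMSO stock. Lysed, then beta-galactosidase activity read as FDG fluorescence (ex 480/em 540) after 30 min, with pre-read for autofluorescence.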
# D3 antag: blocks the human D3 dopamine receptor. AID 652054. P35462. max response, negative = inhibition, %. hit rate 2.5% among 360,000. D3R cells, DiscoveRx beta-arrestin luminescence, antagonist mode; hits give low values; in the data active means max response below about -50%; inconclusive means no clear call, values can overlap the other calls; further: on the % scale 0 is the no-effect control and ±100 the full control effect
# Target sequence (P35462 whole entry, looked up): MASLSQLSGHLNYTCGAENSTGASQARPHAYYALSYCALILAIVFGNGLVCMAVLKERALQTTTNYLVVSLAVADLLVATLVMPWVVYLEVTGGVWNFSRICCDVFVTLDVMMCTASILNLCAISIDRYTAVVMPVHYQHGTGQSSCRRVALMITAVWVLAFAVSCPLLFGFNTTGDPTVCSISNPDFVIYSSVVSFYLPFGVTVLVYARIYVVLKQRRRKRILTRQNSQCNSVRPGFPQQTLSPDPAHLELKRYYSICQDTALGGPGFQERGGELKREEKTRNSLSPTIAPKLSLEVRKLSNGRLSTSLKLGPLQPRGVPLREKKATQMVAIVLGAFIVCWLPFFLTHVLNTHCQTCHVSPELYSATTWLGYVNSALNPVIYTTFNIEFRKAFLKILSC
#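 Cells expressing the human receptor were seeded at 1500 cells/well, incubated overnight at 37 degrees C in 5% CO2, then exposed to library compounds with dopamine controls for 90 minutes at 37 degrees C before luminescent detection.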
# D3 ag: agonists of human D3 dopamine receptor. D3R DiscoveRx beta-arrestin cells, luminescence, 90 min. AID 652048. hit rate 0.58% among 410,000. max activation, %; in the data active means max activation above about 30%; further: 0% is about no effect
#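 Agonist mode: compounds and dopamine controls were applied to plated cells for 90 min at 37 degrees C after an overnight attachment at 1500 cells/well. Luminescent read-out followed 30 - 60 minutes at room temperature with DiscoveRx detection reagent.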
# Active calls of the source: *; u = inconclusive; x = not tested or not shown; [ ] = remark or other dose. The list is not random: actives were taken first. Their share in the collection is about 2.9%.
SMILES,a7 integrin act,D3 antag,D3 ag
COc1cc(C(=O)OCC(=O)NCCC2=CCCCC2)cc(OC)c1OC,-24%,12,-5
c1ccc(N2CCN(c3nc4ccccc4n4cnnc34)CC2)cc1,11%,31,0
Cc1cc(OCC(=O)NC(C)C)cc(C)c1Cl,26%,-10,12
CCOC(=O)c1ccc(NC(=S)NNC(C)(C)C)cc1,-37%,-58*,-13
O=C(c1ccc(CN2CCc3ccccc3C2)cc1)N1CCc2ccccc2C1,4%,-76*,-16
COCCNC(=O)C1(C)CCCN(Cc2cc(C)ccc2C)C1 (stereo not given),x,19,12
CCc1ccc(Nc2nc3ccccc3c(=O)s2)cc1,-8%,-7,4
O=C(/C=C/c1ccccc1)NNC(=O)c1cccs1,48%,-3,0
CCN(Cc1ccccc1)C(=O)C1CCN(Cc2ccc(OC)c(OC)c2OC)CC1,-33%,-51*,-35
CCOC(=O)c1cccc(C2=CC(=O)C[C@H](c3ccc(OC)c(OC)c3)C2)c1,-30%,88,52*
Cc1cccc(NC(=O)c2cc(S(=O)(=O)N(C)c3ccc(F)cc3)ccc2Cl)n1,-1%,-57*,1
Cn1cnc([N+](=O)[O-])c1S(=O)(=O)Oc1ccccc1,-37%,-84*,-15
Cc1sc2nc(SCc3ccc(C(=O)O)cc3)n(Cc3ccco3)c(=O)c2c1C,-50%,146,84*
COc1ccc(C)cc1-n1nnnc1SCC(=O)NC1CCCC1,-1%,0,1
CC(=O)NS(=O)(=O)c1ccc(NC(=O)c2ccc(Cl)cc2[N+](=O)[O-])cc1,u,14,4
CCC(=O)N1CCc2cc(Br)cc(S(=O)(=O)CCC(=O)N3CCN(c4ccccc4OC)CC3)c21,x,x,-5
COc1cc(CN2CCCCCC2)cc(OC)c1OC,-20%,u,-16
CN=c1scc(-c2ccc([N+](=O)[O-])cc2)n1/N=C/c1ccco1,19%,9,6
CC(Oc1ccc(Cl)cc1Cl)C(=O)Nc1ccncc1 (stereo not given),-50%,31,3
COc1ccc(C)cc1Nc1n[n+](-c2ccccc2)c(-c2c(Cl)cccc2Cl)s1,-37%,-87*,-52
COC(=O)/C(=C\c1c(OC)cc(OC)cc1OC)C(=O)c1ccc2c(c1)OCO2,8%,-93*,13
Cc1ccccc1-n1c(C)nnc1SCc1nc2ccccc2s1,-11%,14,9
CCOC(=O)c1oc2ccccc2c1NC(=O)c1ccccc1OC,1%,39,50*
COc1ccc(C(=O)C2CCCN(Cc3c[nH]c4ccccc34)C2)c(OC)c1 (stereo not given),-53%,-96*,-13
CC(=O)Oc1ccc(C(=O)Nc2ccccc2C(=O)N2CCCCC2)cc1,0%,-57*,-11
SMILES,a7 integrin act,D3 antag,D3 ag
COc1ccc(C(=O)N/N=C(\c2ccccc2)c2ccccn2)cc1,-44%,-56*,-13
COc1ccc(CN2CCN(Cc3c[nH]c4ccccc34)CC2)cc1,-30%,u,-19
COC(=O)C1(C)NC(c2ccc(F)cc2)C2C(=O)N(c3ccc(C)cc3)C(=O)C21 (stereo not given),38%,2,-9
OCCC1CN(Cc2cc3c(cc2Cl)OCO3)CCN1Cc1ccccc1 (stereo not given),-14%,-53*,-24
Cc1cc(NC(=O)COc2ccc3ccccc3c2)no1,19%,-6,-14
CCOC(=O)C1(CCOc2ccccc2)CCN(Cc2cccc3nonc23)CC1,15%,-89*,-4
Cc1ccc(NS(=O)(=O)c2c(C)[nH]c(C)c2C(=O)N2CCCC2)cc1Cl,12%,-86*,-21
CC(C)Cc1nc2oc3c(Cl)ncnc3c2c2c1CCC2,-10%,-6,0
COc1ccc(CN2C(=O)c3ccccc3C2c2nnnn2-c2ccc3c(c2)OCCO3)cc1OC (stereo not given),x,19,2
Cc1ccccc1COn1nnc2ccc(S(=O)(=O)N3CCOCC3)cc21,15%,-51*,0
O=C1C2CCCN2C(=O)N1CCCCN1CCN(c2ccc(F)cc2)CC1 (stereo not given),7%,-75*,-9
CCOc1ccc(NC(=O)C(=O)NCCc2csc(-c3ccc(C)cc3)n2)cc1,x,x,8
Cc1ccc(C(=O)OC(C)C(=O)Nc2ccc(S(N)(=O)=O)cc2)cc1S(=O)(=O)N1CCOCC1 (stereo not given),-3%,5,-15
Cc1ccc(-n2nnc3c(=O)n(Cc4cccc(C)c4)cnc32)cc1,21%,-1,-8
COc1ccc(-c2cnc(N)n2CC2CCCO2)cc1 (stereo not given),-17%,u,-13
CN1CCN(Cc2cccc(Oc3ccccc3)c2)CC1,-24%,-27,-20
COc1cccc(CN2CCN(C3CSCCSC3)CC2CCO)c1 (stereo not given),9%,-16,-13
COc1ccc(CC(=O)N(CCC2=CCCCC2)c2c(N)n(Cc3ccccc3)c(=O)[nH]c2=O)cc1,9%,0,-6
COc1ccc(-c2nn(-c3ccccc3)cc2C(=O)O)cc1OC,24%,5,6
CC1CCCN(CCS(=O)(=O)c2ccccc2)C1 (stereo not given),-48%,-20,-15
CCCN(CCC)CCNC(=O)Cn1cc2c(n1)-c1c(oc(C(=O)N3CCCC3)c1C)CC2,-6%,-7,-6
CC1(CCC(=O)N2CCCC(N3CCN(c4cccc(C(F)(F)F)c4)CC3)C2)CC1 (stereo not given),u,-66*,-14
Cc1cc(C)nc(N2CCC(C(=O)NCCc3ccccc3)CC2)n1,-17%,-17,2
Cc1cc(C)nc(NC(=S)NC(=O)c2ccccc2F)n1,12%,3,15
COc1ccccc1N1CCN(C(=O)C(OC(C)=O)c2ccccc2)CC1 (stereo not given),-27%,u,-1
SMILES,a7 integrin act,D3 antag,D3 ag
COc1cc(OC)c(NC(=O)c2csc3c2CCC(C)C3)cc1Cl (stereo not given),x,x,-11
O=C1c2sc3nc4c(c(=O)n3c2C(=O)N1c1ccccc1)CCC4,-22%,0,-8
COc1ccc(CNC(=O)Nc2ccc3c(c2)c(=O)n(C)n3Cc2cccc(C(F)(F)F)c2)cc1,x,-14,2
COc1ccc(N2CCN(C(=O)COC(=O)CCS(=O)(=O)c3ccc(C)cc3)CC2)cc1,-37%,10,2
COc1nc(OCCNS(=O)(=O)c2ccc(C)cc2)nc(N(C)C)n1,6%,6,-6
O=C(CSC(=S)N1CCCCC1)Nc1nc(-c2ccccc2)c(-c2ccccc2)o1,-22%,-52*,-40
Oc1ccc2ccc(Cl)cc2c1,18%,48,6
Cc1cccc(-c2cc(N3CCCN(C)CC3)n3nccc3n2)c1,x,u,-18
COCCNC(=O)CCCCCn1c(=S)[nH]c2ccccc2c1=O,0%,-3,-6

# Assay outcomes (PubChem BioAssay)
